The target in assay [1] is Rap guanine nucleotide exchange factor 3 (Homo sapiens) (UniProt O95398). The experiment in a line: Confirmatory qHTS for antagonist of cAMP-regulated guanine nucleotide exchange factor 3 (EPAC1) (AID 1645880).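 For activity, negative = inhibition: plate controls were DMSO only for no effect and full effect of the ATA control for full effect.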 Note: nearly all actives have a fitted effect of over 55% in size. Note: potency is the fitted concentration of half-maximal effect. The conditions noted are these: EPAC1 Rap1B-BODIPY-GDP exchange, fluorescence; activity, negative = inhibition: at 115 µM (top of the series). A digest of the protocol:
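Released BODIPY-GDP fluoresces less than Rap1-bound BODIPY-GDP; the signal is followed at 480/540 nm at 5-min intervals over 30 min, after 5 min at room temperature. Reactions contain 100 nM EPAC1, 250 nM RAP1B-BODIPY-GDP and 50 uM GDP; results are normalized to ATA and DMSO.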
(In general: Quantitative high-throughput screening tests each substance at several concentrations.)

In assay [2] the target is Rap guanine nucleotide exchange factor 4 (Homo sapiens) (UniProt Q8WZA2). The experiment in a line: Confirmatory qHTS for antagonist of cAMP-regulated guanine nucleotide exchange factor 4 (EPAC2) (AID 1645885). Note: nearly all actives have a fitted effect of over 25% in size. Note: potency is the fitted concentration of half-maximal effect.
Sequence of Rap guanine nucleotide exchange factor 4 (Homo sapiens) (Q8WZA2 whole entry, looked up): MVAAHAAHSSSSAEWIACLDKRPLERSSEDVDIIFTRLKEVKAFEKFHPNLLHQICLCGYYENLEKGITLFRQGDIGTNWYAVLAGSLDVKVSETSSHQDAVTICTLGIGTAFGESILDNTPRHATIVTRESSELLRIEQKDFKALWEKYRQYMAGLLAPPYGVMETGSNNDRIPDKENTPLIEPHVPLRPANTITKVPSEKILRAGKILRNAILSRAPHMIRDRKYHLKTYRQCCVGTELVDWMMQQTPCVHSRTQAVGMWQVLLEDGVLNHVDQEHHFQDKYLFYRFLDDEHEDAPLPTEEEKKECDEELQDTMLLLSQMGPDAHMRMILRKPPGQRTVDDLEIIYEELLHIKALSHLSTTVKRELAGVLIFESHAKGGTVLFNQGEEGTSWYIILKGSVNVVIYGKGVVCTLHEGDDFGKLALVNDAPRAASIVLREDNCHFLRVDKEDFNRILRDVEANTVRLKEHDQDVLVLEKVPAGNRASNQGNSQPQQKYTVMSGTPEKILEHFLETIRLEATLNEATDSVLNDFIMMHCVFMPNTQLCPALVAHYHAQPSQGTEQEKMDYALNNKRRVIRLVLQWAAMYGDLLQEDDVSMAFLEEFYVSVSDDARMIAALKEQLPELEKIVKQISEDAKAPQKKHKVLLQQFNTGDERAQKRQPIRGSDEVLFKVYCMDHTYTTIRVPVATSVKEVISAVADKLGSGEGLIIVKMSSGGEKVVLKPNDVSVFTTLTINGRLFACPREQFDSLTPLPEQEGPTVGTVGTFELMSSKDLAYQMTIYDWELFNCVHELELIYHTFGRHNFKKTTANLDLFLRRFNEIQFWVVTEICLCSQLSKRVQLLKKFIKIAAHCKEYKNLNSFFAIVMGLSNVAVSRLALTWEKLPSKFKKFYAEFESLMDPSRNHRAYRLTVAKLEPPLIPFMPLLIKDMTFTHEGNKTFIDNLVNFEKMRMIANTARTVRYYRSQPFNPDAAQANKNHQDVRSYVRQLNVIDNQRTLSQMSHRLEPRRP
Assay [3] deals with Rap guanine nucleotide exchange factor 3 (Homo sapiens) (UniProt O95398). Kind of assay: Counterscreen qHTS for antagonist of cAMP-regulated guanine nucleotide exchange factor 3 (EPAC1) (AID 1645888). Note: % of control where 0% means no effect. The method in brief: (§1)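 Rap1B–BODIPY-GDP (250 nM) with 50 uM GDP; compounds pin-transferred to 9.74 nM–152 uM final (activator) or from 7.32 nM upwards (inhibitor). Fluorescence Ex/Em 480/540 nm read at 5 and 30 min, then after adding cAMP or buffer, at room temperature.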
Sequence of Rap guanine nucleotide exchange factor 3 (Homo sapiens) (O95398 whole entry, looked up): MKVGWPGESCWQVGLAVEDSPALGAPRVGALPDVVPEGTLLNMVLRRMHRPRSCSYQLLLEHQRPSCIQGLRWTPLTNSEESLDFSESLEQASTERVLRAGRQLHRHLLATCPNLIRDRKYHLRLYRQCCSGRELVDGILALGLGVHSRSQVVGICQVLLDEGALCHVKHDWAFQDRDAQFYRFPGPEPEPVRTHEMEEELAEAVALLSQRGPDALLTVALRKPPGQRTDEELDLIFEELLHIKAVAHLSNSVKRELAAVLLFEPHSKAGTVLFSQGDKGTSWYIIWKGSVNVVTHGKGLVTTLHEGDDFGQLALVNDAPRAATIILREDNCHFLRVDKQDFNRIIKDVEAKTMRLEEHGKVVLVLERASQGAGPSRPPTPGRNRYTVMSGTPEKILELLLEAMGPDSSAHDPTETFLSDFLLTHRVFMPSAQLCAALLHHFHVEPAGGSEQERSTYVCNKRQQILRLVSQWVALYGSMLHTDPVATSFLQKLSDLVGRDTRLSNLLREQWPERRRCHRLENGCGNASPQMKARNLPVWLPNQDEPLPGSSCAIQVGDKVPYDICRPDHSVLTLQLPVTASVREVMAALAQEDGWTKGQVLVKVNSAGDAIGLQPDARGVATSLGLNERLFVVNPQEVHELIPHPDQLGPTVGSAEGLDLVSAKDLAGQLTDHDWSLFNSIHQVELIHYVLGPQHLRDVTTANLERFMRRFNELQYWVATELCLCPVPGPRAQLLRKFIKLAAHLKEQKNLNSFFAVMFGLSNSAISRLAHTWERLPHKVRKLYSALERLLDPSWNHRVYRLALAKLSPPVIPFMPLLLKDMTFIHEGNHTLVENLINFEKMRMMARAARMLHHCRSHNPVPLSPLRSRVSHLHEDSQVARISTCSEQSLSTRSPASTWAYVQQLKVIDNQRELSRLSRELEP
A general note: The purpose of a counterscreen is to sort out artefacts and off-target activity.

Assay [4] has the same target. Kind of assay: Counterscreen qHTS for agonist of cAMP-regulated guanine nucleotide exchange factor 3 (EPAC1) (AID 1645889). For activation: % of control where 0% means no effect. Note: nearly all actives have a fitted effect of over 40% in size. Note: potency is the fitted concentration of half-maximal effect. The method in brief: as §1
For assay [5], the target named is Lysosomal acid glucosylceramidase (Homo sapiens) (UniProt P04062). The experiment in a line: Glucocerebrosidase-p2 (AID 348; in the data active = potency below about 10 µM; note: potency is the fitted concentration of half-maximal effect). The conditions noted are these: purified GBA, blue fluorogenic substrate, 40 min. A digest of the protocol:
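Normal human glucocerebrosidase (0.2 nM) with blue fluorogenic substrate (80 uM final) in citrate/phosphate pH 5.9 with 10mM sodium taurocholate, 0.01% tween-20; 40 min RT, NaOH/glycine stop; fluorescence Ex 365/Em 440; AC50 from a titration from 0.6 nM upwards.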

Assay [6] is described as follows: AP1 Signaling Pathway (AID 357; active = well fitted curve in either direction with a large enough effect, not every such curve was filed as active;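 note: ME-180 reporter cells stimulated with EGF at its EC50 level; % is set by controls: 0 for no effect and ±100 for the full control effect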). Conditions: ME-180 (cervical carcinoma) AP-1-bla reporter, EGF-induced, beta-lactamase ratio, 5 h; at 7.69 µM (top of the series) unless noted. The method in brief:
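Cells are seeded overnight, exposed to compound titrations and an EC50 level of EGF for 5 hours at 37 °C, then loaded with CCF4 dye for 2.5 hours. Beta-lactamase activity under the AP-1 element is read as a blue/green ratio.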

Assay [7] deals with Cytochrome P450 1A2 (Homo sapiens) (UniProt P05177). The experiment in a line: p450-cyp1a2 (AID 410; calls by dose curve; note: potency is the fitted concentration of half-maximal effect). A digest of the protocol: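 Read-out is luminescence from luciferin produced by CYP1A2 demethylation of Luciferin-ME (100uM, at Km). Detection reagent stopped the 60 min NADPH-dependent reaction; signals were normalized to 57 uM furafylline.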
Sequence of Cytochrome P450 1A2 (Homo sapiens) (P05177 whole entry, looked up): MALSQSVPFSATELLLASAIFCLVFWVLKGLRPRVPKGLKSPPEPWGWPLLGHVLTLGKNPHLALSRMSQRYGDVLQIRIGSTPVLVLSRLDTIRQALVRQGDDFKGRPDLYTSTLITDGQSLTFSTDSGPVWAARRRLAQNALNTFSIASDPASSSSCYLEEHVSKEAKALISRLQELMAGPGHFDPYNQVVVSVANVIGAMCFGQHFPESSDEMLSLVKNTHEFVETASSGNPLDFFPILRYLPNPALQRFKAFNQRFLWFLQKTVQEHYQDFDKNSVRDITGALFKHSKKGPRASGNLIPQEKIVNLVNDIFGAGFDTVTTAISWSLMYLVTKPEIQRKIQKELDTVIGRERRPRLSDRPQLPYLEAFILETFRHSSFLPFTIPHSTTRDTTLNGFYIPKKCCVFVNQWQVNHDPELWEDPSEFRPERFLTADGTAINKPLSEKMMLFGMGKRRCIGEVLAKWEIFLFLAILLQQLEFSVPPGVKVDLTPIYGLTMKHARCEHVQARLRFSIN
Assay [8] is described as follows: Stat Signaling Pathway (AID 446; active = well fitted curve in either direction with a large enough effect, not every such curve was filed as active;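 note: ME-180 cervical cancer cells given 40 pM IL-6 alongside compound; SIE-controlled beta-lactamase reporter measured as 460/530 nm FRET emission ratio; % is set by controls: 0 for no effect and ±100 for the full control effect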). The method in brief: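 Normalization used AC90 stimulation (300 pM IL-6) and AC90 inhibition (125 nM pan-JAK inhibitor at 40 pM IL-6). The underlying signal is SIE-driven beta-lactamase in ME-180 cells after 5 h IL-6 exposure with compound.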
For assay [9], the target named is Glucocorticoid receptor (Homo sapiens) (UniProt P04150). Kind of assay: GR-GFP Redistribution (AID 450;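 active = compounds whose dose series gives a full or clear partial fitted curve of increased nuclear translocation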; note: potency is the fitted concentration of half-maximal effect). Conditions: U2OS GR-GFP nuclear translocation, laser cytometry, 2 h.
Sequence of Glucocorticoid receptor (Homo sapiens) (P04150 whole entry, looked up): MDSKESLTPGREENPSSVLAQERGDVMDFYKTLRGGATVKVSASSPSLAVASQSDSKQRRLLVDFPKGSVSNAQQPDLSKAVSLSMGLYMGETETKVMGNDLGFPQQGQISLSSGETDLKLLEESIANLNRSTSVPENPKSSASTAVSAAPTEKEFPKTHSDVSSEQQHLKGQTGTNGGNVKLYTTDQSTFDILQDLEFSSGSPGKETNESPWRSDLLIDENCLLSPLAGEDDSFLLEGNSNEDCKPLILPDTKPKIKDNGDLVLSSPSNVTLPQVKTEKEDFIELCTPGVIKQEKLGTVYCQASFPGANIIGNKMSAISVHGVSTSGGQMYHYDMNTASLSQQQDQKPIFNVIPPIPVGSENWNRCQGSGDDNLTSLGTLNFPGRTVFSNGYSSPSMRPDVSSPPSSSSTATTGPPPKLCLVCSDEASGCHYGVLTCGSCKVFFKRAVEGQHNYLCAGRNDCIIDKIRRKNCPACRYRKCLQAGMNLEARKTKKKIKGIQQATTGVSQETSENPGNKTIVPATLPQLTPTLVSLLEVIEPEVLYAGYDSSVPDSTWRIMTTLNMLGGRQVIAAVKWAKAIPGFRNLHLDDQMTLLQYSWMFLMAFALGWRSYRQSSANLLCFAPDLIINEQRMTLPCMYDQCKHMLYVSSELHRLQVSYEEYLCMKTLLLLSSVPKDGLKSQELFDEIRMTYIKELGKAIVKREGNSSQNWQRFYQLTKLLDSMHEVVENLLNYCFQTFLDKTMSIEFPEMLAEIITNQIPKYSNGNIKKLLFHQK
The target is the same in assay [10]. Kind of assay: GR-EFC Redistribution (AID 451; calls by dose curve; note: potency is the fitted concentration of half-maximal effect). The conditions noted are these: CHO-K1 GR-EFC translocation, beta-gal luminescence, 2 h. A digest of the protocol:
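CHO-K1 cells expressing nuclear EA and GR-ED fragments of b-gal; compounds titrated up to 46 uM final, 2 h at 37 C. GR nuclear translocation read as complemented b-gal luminescence after 1 h RT detection.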

The target in assay [11] is Mitogen-activated protein kinase 10 (Mus musculus) (UniProt Q61831). The experiment in a line: JNK3 AlphaScreen Assay (AID 530; active = well fitted curve in either direction with a large enough effect, not every such curve was filed as active;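 note: kinase came from lysate of stimulated human HepG2 cells; signal reports phosphorylation of biotinylated GST-cJun 1-79 at Ser73 with 10 µM ATP; % is set by controls: 0 for no effect and ±100 for the full control effect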). A digest of the protocol:
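HepG2 lysate (IL-1b/TNFa pre-activated) + biotin-GST-cJun 1-79 + anti-pSer73 cJun; cpd titration, 15 min RT; ATP 10 uM start; Tris pH 7.6, MgCl2, DTT, vanadate; beads in EDTA buffer; AlphaScreen.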
In general terms: In Alpha technology, singlet oxygen from a donor bead excites a nearby acceptor bead.

Assay [12] concerns the target 3',5'-cyclic-AMP phosphodiesterase 4B (Homo sapiens) (UniProt Q07343). Kind of assay: qHTS Assay for Inhibitors of PDE-IV (AID 607; active = well fitted activation curve with a large enough effect in the main read-out, with a control signal flat, not every such curve was filed as active; note: % of control where 0% means no effect). A digest of the protocol:
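HEK293 ACTOne cells with CNG channel (1000/well), endogenous PDE4; membrane potential dye, compounds up to 22.9 uM final. Fluorescence Ex 535/Em 590; RO 20-1724 (100 uM final) as reference.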

Assay [13] concerns the target Cytochrome P450 2C9 (Homo sapiens) (UniProt P11712). The experiment in a line: qHTS Assay for Inhibitors and Substrates of Cytochrome P450 2C9 (AID 883). Note: potency is the fitted concentration of half-maximal effect; nearly all actives have a fitted effect of over 60% in size. A digest of the protocol: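 Signal: luciferase luminescence reporting luciferin produced by CYP2C9. Conditions: 10nM enzyme, Luciferin-H 100uM at KM, 25mM KPO4, 37C, 60 min NADPH-driven reaction. Reference: 57uM sulphaphenazole as 100% inhibition.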

Assay [14] has as its target Cytochrome P450 3A4 (Homo sapiens) (UniProt P08684). The experiment in a line: qHTS Assay for Inhibitors and Substrates of Cytochrome P450 3A4 (AID 884). Note: potency is the fitted concentration of half-maximal effect; nearly all actives have a fitted effect of over 50% in size. A digest of the protocol:
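Luminescent readout of luciferin produced by CYP3A4 (20 nM) dealkylation of Luciferin-PPXE, 25 uM (its KM). NADPH-driven reaction ran 60 min at RT after 10 min compound preincubation; data scaled to 57 uM ketoconazole as 100% inhibition.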

Assay [15] has the same target. Kind of assay: qHTS Assay for Activators of Cytochrome P450 3A4 (AID 885). Note: nearly all actives have a fitted effect of over 65% in size. The method in brief:
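Human CYP3A4 dealkylates Luciferin-PPXE to luciferin, which luciferase detection converts to light. Substrate was at its KM (25uM), buffer 200mM KPO4, reaction 60 min at RT.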

Assay [16] concerns the target Cytochrome P450 2C19 (Homo sapiens) (UniProt P33261). The experiment in a line: qHTS Assay for Inhibitors and Substrates of Cytochrome P450 2C19 (AID 899). Note: potency is the fitted concentration of half-maximal effect; nearly all actives have a fitted effect of over 60% in size. The method in brief:
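Signal comes from luciferase acting on luciferin released by CYP2C19-mediated hydroxylation of Luciferin-H EGE, 10uM (KM). Assay mix: 5nM enzyme, 50mM KPO4; 60 min at 37C with NADPH regeneration. Data normalized against 57uM ketoconazole.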

Assay [17] addresses Tumor susceptibility gene 101 protein (Homo sapiens) (UniProt Q99816). The experiment in a line: qHTS Assay for Iinhibitors of HIV-1 Budding by Blocking the Interaction of PTAP/TSG101: Hit Validation (AID 651600). Note: nearly all actives have a fitted effect of over 70% in size. Note: potency is the fitted concentration of half-maximal effect. The method in brief:
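Fluorescence polarization binding assay: Tsg101 binding domain (10 uM final) pre-dispensed with compounds, then FITC-labeled PTAP-motif peptide (50 nM final) added; 20 min at r.t. in HEPES pH 7.5 buffer with NaCl, Tween 20, EDTA, TCEP.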

Assay [18] in a line: qHTS for Inhibitors of the vitamin D receptor (VDR): Hit Validation using a Texas Red Assay (AID 602201). Note: potency is the fitted concentration of half-maximal effect. A digest of the protocol: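 Fluorescence polarization with 1.5 uM VDR-LBD, LG19078 and 7 nM Texas Red (final). After 2 hours at ambient temperature, read at Ex 595 nm/Em 615 nm.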
Assay [19] in a line: NFAT Signaling Pathway (AID 444; active = well fitted curve in either direction with a large enough effect, not every such curve was filed as active;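 note: carbachol stimulus at about its EC50 of 1 µM final; % is set by controls: 0 for no effect and ±100 for the full control effect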). The conditions noted are these: Jurkat NFAT-bla M1, carbachol, beta-lactamase ratio, 5 h; at 7.69 µM (top of the series) unless noted. The method in brief: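 Jurkat cells with NFAT-driven β-lactamase reporter and co-expressed M1 receptor, stimulated with carbachol (final 1 uM, ~EC50), compound titration, 5 h at 37 °C. CCF4 loaded 1 h at RT; 460/530 nm ratio gave %activity and AC50.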

Molecules are shown by their SMILES. Unmarked numbers belong to inactive results. Results filed as inconclusive are left out. The source made the active and inactive calls. Unless noted, calls come from the whole dose curve; as a rule, active = well fitted curve in the direction sought with a large enough effect; inconclusive = small, poorly fitted or top-dose-only effect, or another doubt; inactive = no such curve, though single readings can be large; an effect the other way counts as inactive or inconclusive.

Sequence of Cytochrome P450 3A4 (Homo sapiens) (P08684 whole entry, looked up): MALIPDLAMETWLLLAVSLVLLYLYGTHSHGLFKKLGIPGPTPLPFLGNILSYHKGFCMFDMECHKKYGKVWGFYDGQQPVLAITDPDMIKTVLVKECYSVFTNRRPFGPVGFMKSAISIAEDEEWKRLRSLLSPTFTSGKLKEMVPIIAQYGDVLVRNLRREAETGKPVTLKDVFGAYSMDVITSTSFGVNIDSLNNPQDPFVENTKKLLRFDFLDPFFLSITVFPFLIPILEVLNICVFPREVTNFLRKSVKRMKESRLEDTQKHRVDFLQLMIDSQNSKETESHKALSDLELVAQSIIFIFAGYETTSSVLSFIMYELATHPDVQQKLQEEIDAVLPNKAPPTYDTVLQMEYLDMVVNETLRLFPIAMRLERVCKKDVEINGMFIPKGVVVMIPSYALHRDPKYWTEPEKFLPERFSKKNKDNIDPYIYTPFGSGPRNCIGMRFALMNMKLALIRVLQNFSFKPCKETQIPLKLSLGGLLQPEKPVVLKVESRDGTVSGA
Sequence of Cytochrome P450 2C19 (Homo sapiens) (P33261 whole entry, looked up): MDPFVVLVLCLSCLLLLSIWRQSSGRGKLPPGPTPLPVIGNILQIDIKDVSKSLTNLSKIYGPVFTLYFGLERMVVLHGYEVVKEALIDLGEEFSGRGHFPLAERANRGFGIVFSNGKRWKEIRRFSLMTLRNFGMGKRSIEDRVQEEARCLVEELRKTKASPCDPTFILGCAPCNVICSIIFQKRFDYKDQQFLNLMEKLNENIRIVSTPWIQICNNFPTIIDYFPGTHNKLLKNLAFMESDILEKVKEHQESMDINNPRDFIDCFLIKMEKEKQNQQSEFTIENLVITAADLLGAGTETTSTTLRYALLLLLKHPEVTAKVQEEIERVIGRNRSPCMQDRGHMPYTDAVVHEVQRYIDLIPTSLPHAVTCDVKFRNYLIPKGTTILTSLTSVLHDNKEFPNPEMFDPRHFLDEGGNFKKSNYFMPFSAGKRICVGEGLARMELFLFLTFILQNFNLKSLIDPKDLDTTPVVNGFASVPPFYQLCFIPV
Sequence of Tumor susceptibility gene 101 protein (Homo sapiens) (Q99816 whole entry, looked up, the tested form may be a part): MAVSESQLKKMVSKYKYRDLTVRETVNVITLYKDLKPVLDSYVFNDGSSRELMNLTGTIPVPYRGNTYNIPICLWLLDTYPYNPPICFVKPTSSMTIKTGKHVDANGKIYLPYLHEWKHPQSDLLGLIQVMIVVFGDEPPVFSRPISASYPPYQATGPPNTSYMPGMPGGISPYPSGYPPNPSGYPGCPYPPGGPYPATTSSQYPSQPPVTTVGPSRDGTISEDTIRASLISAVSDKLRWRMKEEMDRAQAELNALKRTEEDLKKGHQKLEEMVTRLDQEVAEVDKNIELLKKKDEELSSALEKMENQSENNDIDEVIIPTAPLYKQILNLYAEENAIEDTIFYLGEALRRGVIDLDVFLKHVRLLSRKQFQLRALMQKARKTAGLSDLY

As to `Brc1ccc(CSc2nccn2-c2ccccc2)cc1`, the Potency entry in assay [1], in assay [2] and in assay [3] was “inactive” each time. In addition, the Potency in assay [4] was 1.58 µM (active).

On to `Clc1ccccc1NN(Cc1ccncc1)c1ccccc1Cl`, for which the Potency is more than 11.4 µM in assay [5]; 5.01 µM (active) in assay [7]; more than 46 µM in assay [9]; more than 9.22 µM in [10]; 1.58 µM (active) in assay [13]; 0.251 µM (active) in [14]. In addition, the figures for the Potency in assay [16] and in [2] were 1.26 µM (active) and 16.9 µM (active), respectively. The activity change, negative = inhibition in assay [6] is -14.2%; in assay [11], 3.26% [at 11.4 µM]. Further, the call in assay [8] was inactive. Moreover, the Potency result in assay [12], in assay [1] and in assay [3] was “inactive” throughout. Also, the activity change, positive = activation in [15] was -76.6% [at 11.4 µM].

Consider `COc1ccc(C2CC(c3cccs3)=NN2c2ccc(C=O)cc2)cc1` (configuration not stated), for which the Potency entry in assay [1], in [2] and in assay [3] was “inactive” in each case. In assay [4], the Potency is 44.7 µM (active).

In the case of `CC(C)CC1=NN2C(=N)/C(=C\c3coc4ccccc4c3=O)C(=O)N=C2S1`, the Potency result in [1] and in assay [2] was “inactive” in each case. In assay [3], the activity change, negative = inhibition was 51.1% [at 30.8 µM]. Further, the Potency in assay [4] was 12.6 µM (active).

With `O=C(O)c1cc(Cl)ccc1-c1ccc(/C=C/c2cc(C(F)(F)F)[nH]c(=O)n2)o1`, the Potency entry in assay [17], in [1] and in assay [2] was “inactive” throughout. Moreover, the activity change, negative = inhibition in [3] was 144% [at 30.8 µM]. Also, the Potency in assay [4] was 12.6 µM (active).

Consider `CC(C)(C)c1ccc(-n2nc(C#N)c(Cl)cc2=O)cc1`, for which the Potency in [18] is 15.8 µM (active); in assay [1], 42.6 µM (active); in assay [2], 0.338 µM (active). The Potency entry in [3] is “inactive”.

Regarding `COc1ccc(C(=O)N(CCc2ccccc2)Cc2cccs2)c(OC)c1`, the Potency entry in [1], in assay [2], in assay [3] and in assay [4] was “inactive” each time.

Consider `COc1ccccc1N1N=C(C(=O)c2ccccc2)C2C(=O)N(c3ccc(Br)cc3)C(=O)C21` (configuration not stated), for which the Potency result in assay [1], in assay [2] and in assay [3] was “inactive” each time. Further, the Potency in [4] was 17.8 µM (active).

Turning to `Nc1ccc2nc3c(=O)n(C4CCCCC4)c(=O)[nH]c3nc2c1`, the Potency was 6.51 µM (active) in assay [17] and 22.4 µM (active) in assay [4]. In addition, the Potency result in assay [1], in [2] and in assay [3] was “inactive” throughout.

Consider `Cc1cccc(N2CCN(S(=O)(=O)c3ccc4c(c3)CCN4C(=O)CCC(=O)O)CC2C)c1` (configuration not stated), for which the Potency in [1] is 47.8 µM (active). In addition, the Potency result in assay [2], in [3] and in [4] was “inactive” throughout.

In the case of `N=C(N)c1ccc(N=Nc2c(O)ccc3c2[nH]c2ccccc23)cc1`, the Potency in assay [5] was more than 11.4 µM; in assay [7] it was 1.58 µM (active); in [9] it was more than 46 µM; in assay [10] it was more than 9.22 µM; in assay [16], 1.26 µM (active); in [1], 56.2 µM (active). For the same compound, the activity change, negative = inhibition in assay [6] is 13.5%; in assay [19], 8.15%; in assay [11], -6.35% [at 11.4 µM]; in [3] it was -5.36% [at 30.8 µM]. In addition, in assay [8], the compound was called inactive. In addition, the Potency result in assay [12] and in assay [2] was “inactive” in each case. For the same compound, the activation in assay [4] is 33.2% [at 30.8 µM].

Source of the values: PubChem BioAssay (NCATS).
